# High-throughput results from PubChem.
# tim23-1 inh – tim23-1 yeast growth inhibition; S. cerevisiae tim23-1 growth, BacTiter-Glo luminescence, 24 h; inhibition, % at 20 µM; hit rate 1.3% among 330,000; AID 463212;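 active means growth inhibition of the mutant yeast at or above 50%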;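 further: temperature-sensitive mutant grown at 25 °C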
# NLRP3 yeast inh – NALP3 inhibition in yeast; inhibition, % at 10 µM; Yeast reconstituted NLRP3/ASC/caspase-1, beta-gal luminescence, 24 h; hit rate 0.39% among 330,000;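 active means inhibition of 50% or more; inactive means inhibition below 50%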
# PfHsp90 yeast 2 – growth inhibition of yeast expressing Plasmodium Hsp90; S. cerevisiae expressing PfHsp90, BacTiter-Glo ATP, 48 h; yeast lacking PDR1 and PDR3 efflux regulators; inhibition, % at 9.4 µM; hit rate 0.32% among 310,000; AID 504621;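 active means every replicate shows inhibition above about 80%, whatever the replicate mean, limit read from the data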
# TIM10 inh – inhibits growth of TIM10 yeast strain | S. cerevisiae TIM10 strain growth, BacTiter-Glo luminescence, 24 h | inhibition, % at 10 µM | hit rate 1.4% among 330,000 | AID 463195;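 active means inhibition of 40% or more at the single tested concentration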;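 further: wild-type TIM10 isogenic control strain grown at permissive 25 °C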
# tim10-1 inh – tim10-1 yeast growth inhibition; S. cerevisiae tim10-1 ts strain growth, BacTiter-Glo, 24 h; AID 463190; inhibition, % at 20 µM; hit rate 2.2% among 330,000;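 active means inhibition of at least 40%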;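 further: mutant grown at 25 °C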
# SKKanGAS inh – inhibitors of SKKanGAS S. pyogenes growth in kanamycin (SK-promoter or general growth effect); inhibition, % at 7.5 µM; hit rate 1.3% among 300,000; BacTiter-Glo, 6 h;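 active means mean replicate score, as percent of positive control median, at least 50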;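 further: strain carries kanamycin resistance gene driven by streptokinase promoter and grows in 40 µg/ml kanamycin; loss of luminescence reflects streptokinase promoter inhibition or plain growth inhibition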
# tim10-1 confirm – tim10-1 yeast growth inhibition, confirmed. shares compounds with tim10-1 inh. S. cerevisiae tim10-1 ts strain growth, BacTiter-Glo, 24 h. inhibition, % at 20 µM. AID 463213. hit rate 56% among 7,400;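 active means inhibition of yeast growth at or above a set limit in either of two repeat tests at 20 µM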;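 further: tim10-1 mutant grown at permissive 25 °C to find synthetic lethal compounds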
# Hits are given with their value; 0 = inactive; - = no result given. Rows were chosen to be rich in hits. Some 4.5% of all compounds tested hit in one or more screens of this group.
SMILES,tim23-1 inh,NLRP3 yeast inh,PfHsp90 yeast 2,TIM10 inh,tim10-1 inh,SKKanGAS inh,tim10-1 confirm
COc1cccc(CNC(=O)CCCNC(=O)c2ccc(Cl)cc2)c1,0,0,0,0,0,0,-
Nc1nc(-c2ccccc2)cc(-c2ccccc2O)n1,0,0,0,0,43,0,0
Cc1ccc(Cl)cc1N1CCN(C(=O)C2(S(=O)(=O)c3ccc(Cl)cc3)CC2)CC1,0,0,-,0,40,0,0
CSc1ccc(/C=C/C(=O)c2ccc(NC(C)=O)cc2)cc1,0,0,0,0,0,0,-
CCN(CC)c1ccc(C(=O)NNC(=O)c2cccn2C)cc1,0,0,0,0,0,0,-
Cc1cc(C)cc(NS(=O)(=O)c2ccc(-c3cnc(C4CC4)o3)cc2)c1,0,0,0,0,0,0,-
CC1CCC2(CC1)NC(=O)N(CC(=O)N1c3ccccc3CC1C)C2=O (centres undefined),0,0,0,0,0,-,-
CCN(CC)S(=O)(=O)c1ccc(C(=O)/C=C/c2ccc(-c3ccc([N+](=O)[O-])cc3)o2)cc1,0,0,0,0,0,0,-
Cc1ccc(S(=O)(=O)N(CCC(=O)N2CCOCC2)c2ccccc2)cc1,0,0,-,0,0,-,-
CCOC(=O)C1CCN(c2cc3c(cc2NC(=O)c2ccccc2Cl)n(C)c(=O)n3C)CC1,0,0,0,0,49,0,0
C=CCOc1ccc(/C=C2\SC(=Nc3cccnc3)NC2=O)cc1,0,0,0,0,0,0,-
CSc1ncccc1C(=O)OCC(=O)NC12CC3CC(CC(C3)C1)C2,0,0,0,0,0,-,-
O=C(NCc1ccco1)c1cc2nc(-c3cccs3)cc(C(F)(F)F)n2n1,0,0,0,0,43,0,0
CCOc1ccccc1NC(C)C(=O)Nc1cc(C(F)(F)F)ccc1N1CCOCC1 (centres undefined),0,0,0,0,40,0,0
CCCCS/C(=C(/C#N)C(N)=O)c1cc2c([nH]1)CCCC2,0,0,-,0,45,0,38
CCOc1ccc2c(c1)-c1c(ssc1=S)C(C)(C)N2C(=O)CSC1=NCCS1,0,0,0,0,0,0,-
CCN(CC)S(=O)(=O)c1ccc(N2CCCC2)c(NS(=O)(=O)c2ccc(F)cc2)c1,0,0,0,0,40,0,0
CCCn1c(N)c(N(CCOC)C(=O)c2ccc(Cl)c([N+](=O)[O-])c2)c(=O)[nH]c1=O,0,0,0,0,0,0,-
CC[C@@H](C)[C@H](NC(=O)OC(C)(C)C)c1nnc(S(=O)(=O)Cc2cc(C)ccc2C)o1,0,0,105.6,0,52.1,51.7,57.0
COCCNC(=O)CN(C(=O)CCC(=O)Nc1ccccn1)c1cc(C)ccc1C,0,0,0,0,0,0,-
COc1ccc(-c2csc(N3CCN(C(=O)c4ccccc4)CC3)n2)cc1,0,0,-,0,42,0,33
O=C(NC1CCC(=O)N(CCSc2ccccc2)CC1)OCc1ccccc1 (centres undefined),0,0,0,0,48,0,0
CCCN1C(=O)/C(=N\OCC(=O)Nc2ccc(C(C)C)cc2)c2ccccc21,0,0,0,0,48,0,38
O=C(/C=C/Nc1ccccc1Oc1ccccc1)c1ccco1,0,0,0,0,42.7,0,0
CC(C)C(=O)N1CCC2(CC1)Oc1ccc(F)cc1C(=O)C21CC(c2ccc(Cl)cc2)=NO1 (centres undefined),0,0,-,0,47,0,0
SMILES,tim23-1 inh,NLRP3 yeast inh,PfHsp90 yeast 2,TIM10 inh,tim10-1 inh,SKKanGAS inh,tim10-1 confirm
CC1CCN(C(=O)COC(=O)c2ccc(N3CCCC3=O)cc2)CC1,0,0,0,0,0,-,-
CNC(=O)c1ccsc1NC(=O)c1ccc(Cl)s1,0,0,0,0,44,0,32
O=C(CCNc1ccc(Cl)c(C(F)(F)F)c1)c1ccco1,0,0,0,0,43,0,0
CC(C)C(=O)Nc1ccc2c(c1)nc1n2CCSC1,0,0,0,0,0,0,-
O=C(O)c1ccc(-c2nc(-c3ccccc3)c(-c3cccs3)[nH]2)cc1,0,0,0,0,0,0,-
CCC1CSC(Nc2ccc(C(=O)/C=C/c3ccc(OC)c(OC)c3)cc2)=N1 (centres undefined),0,0,-,0,0,0,-
O=C(NCCc1c[nH]c2ccccc12)OCCSS(=O)(=O)O,0,0,0,0,0,0,-
Cc1ccc(-c2nn(Cc3ccccc3)cc2/C=C/C(=O)O)cc1,0,0,0,0,0,0,-
O=C(N/N=C/c1ccc([N+](=O)[O-])s1)c1cccc(Br)c1,0,0,0,0,52,0,0
COc1ccccc1NC(=S)NC(=O)C(C)(C)C,0,0,0,0,49.5,0,0
CC(C)C(=O)N(c1cc2sc(=O)oc2c2ccccc12)S(=O)(=O)c1cccs1,0,0,0,0,46.7,0,0
Cc1[nH]n(-c2ccccc2)c(=O)c1C(=O)c1ccc([N+](=O)[O-])cc1,0,0,0,0,0,0,-
CC1=C(C(=O)Nc2ccccc2C(=O)N2CCC(C)CC2)SCCO1,0,0,0,0,0,0,-
C=CCC[C@H](Cc1ccc(F)cc1)C(=O)OC[C@@H](NC(=O)[C@H](CC=C)CC(=O)NCCO)C(C)(C)C,0,0,0,0,0,-,-
CC(C)OCCCn1c(=S)[nH]c2ccc(N3CCOCC3)cc2c1=O,0,0,-,0,45,0,0
Cc1cccc(NC(=O)c2cc(-c3ccco3)nc3ccccc23)n1,0,0,0,0,41,0,0
CC1CCN(S(=O)(=O)c2ccc(NC(=O)Cc3cccs3)cc2)CC1,0,0,-,0,54,0,36
Cc1ccc(S(=O)(=O)/N=C2/C=C(C3C(=O)CC(C)(C)CC3=O)C(=O)c3ccccc32)cc1,0,0,0,0,41,0,0
CCN(CC)c1ccc(C(=O)NNC(=O)CCNC(=O)c2ccccc2)cc1,0,0,0,0,0,-,-
O=C(C1COc2ccccc2O1)N1CCN(c2nc3c(F)cc(F)cc3s2)CC1 (centres undefined),0,0,0,0,40,0,0
CN(CC(=O)Nc1ccccc1C(F)(F)F)C(=O)C1CCN(C(=O)c2ccc(Cl)cc2)CC1,0,0,0,0,0,0,-
O=C(Cc1coc2ccc3ccccc3c12)N1CCN(c2ncccn2)CC1,0,0,-,0,43,0,0
Cc1cc(C)c(S(=O)(=O)N2CCCC(C(=O)N3CCOCC3)C2)c(C)c1 (centres undefined),0,0,0,0,0,0,-
N#CCCN1CCCc2cc(N=Nc3ccc(C(F)(F)F)cc3)ccc21,0,0,0,0,41,0,34
